Measurements from PubChem BioAssay (EPA / NIEHS).
The source made the active and inactive calls. How the source made its calls: active means hit-call score of the fitted dose curve at least 0.9, where 1 is the maximum; inconclusive means response in the unintended direction; inactive means score below 0.9.

Biological target: Peroxisome proliferator-activated receptor gamma (Homo sapiens) (UniProt P37231)
Assay: OT_PPARg_PPARgSRC1_1440: Odyssey Thera (OT) 24-hour Protein-Complementation Assay for Peroxisome Proliferator-activated Receptor Gamma/ SRC-1 Co-activator (AID 2283388)
Method in brief: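 HEK293T cells transiently transfected with PPARg and SRC-1 fused via (Gly4Ser)2 linker to split Venus YFP fragments (IFP1/IFP2) were dosed 24 h; fixed, Draq5-stained, imaged at 488/635 nm; nuclear/cytoplasmic fluorescence ratio scored versus DMSO baseline, gain-of-signal.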

Chain of Peroxisome proliferator-activated receptor gamma (Homo sapiens) (P37231 whole entry, looked up): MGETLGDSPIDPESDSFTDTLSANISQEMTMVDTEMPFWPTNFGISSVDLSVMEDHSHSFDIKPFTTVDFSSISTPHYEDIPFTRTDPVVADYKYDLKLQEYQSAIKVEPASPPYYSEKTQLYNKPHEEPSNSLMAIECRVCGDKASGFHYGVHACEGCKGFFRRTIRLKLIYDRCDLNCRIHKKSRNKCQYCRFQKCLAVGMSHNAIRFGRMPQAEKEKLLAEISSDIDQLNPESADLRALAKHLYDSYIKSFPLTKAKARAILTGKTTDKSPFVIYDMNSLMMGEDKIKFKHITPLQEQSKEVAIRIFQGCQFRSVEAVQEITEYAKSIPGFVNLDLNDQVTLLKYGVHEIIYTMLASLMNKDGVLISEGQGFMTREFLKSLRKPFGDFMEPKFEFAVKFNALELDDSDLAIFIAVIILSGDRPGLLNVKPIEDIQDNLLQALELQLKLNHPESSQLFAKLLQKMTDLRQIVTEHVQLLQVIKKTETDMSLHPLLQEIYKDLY

outcome, inactive:
Cc1cc(F)ccc1-c1cc(N2CC[C@@H](O)[C@H]2CO)ncc1N(C)C(=O)C(C)(C)c1cc(C(F)(F)F)cc(C(F)(F)F)c1, CO[C@H]1/C=C/O[C@@]2(C)Oc3c(C)c(O)c4c(O)c(c(/C=N/N5CCN(C)CC5)c(O)c4c3C2=O)NC(=O)/C(C)=C\C=C\[C@H](C)[C@H](O)[C@@H](C)[C@@H](O)[C@@H](C)[C@H](OC(C)=O)[C@@H]1C, O=c1c(-c2ccc(O)cc2)coc2cc(O)cc(O)c12, c1ccc2n[nH]nc2c1, CCCCOC(=O)CC(CC(=O)OCCCC)(OC(C)=O)C(=O)OCCCC, O=C1CCC(C2CCCCC2)CC1, Clc1cc(Cl)c2c(c1)N=C1CCCCCN1C2, NCc1cccc(C2CCN(C(=O)c3ccc(C#Cc4ccccc4F)o3)CC2)c1, CCCC(=O)OCCC(C)C, c1ccc2ccccc2c1, OCCO, CN(C)C(=O)C1(N2CCCCC2)CCN(CC[C@@]2(c3ccc(Cl)c(Cl)c3)CN(C(=O)c3ccccc3)CCO2)CC1, CN1C(=O)CC[C@H]1c1cccnc1, Clc1ccccc1C(c1ccccc1)(c1ccccc1)n1ccnc1, NC(=O)c1nc(-c2cccc(-c3cc(F)ccc3OCC(F)(F)C(F)(F)F)c2)n[nH]1, O=c1[nH]sc2ccccc12, CCCCOC(=O)c1ccc(O)cc1, CC(=O)N1CCN(c2ccc(OC[C@H]3CO[C@](Cn4ccnc4)(c4ccc(Cl)cc4Cl)O3)cc2)CC1, CCCCCCCCCCCC[N+](C)(C)C, CC(C)(O)c1ccc(CNC(=O)c2cccnc2Oc2ccc3nonc3c2)cc1, CCCCCCCC[Si](OCC)(OCC)OCC, C[C@]12CC[C@@H]3c4ccc(O)cc4CC[C@H]3[C@@H]1CC[C@H]2O, CN(C)c1ccc(C(=C2C=CC(=[N+](C)C)C=C2)c2ccc(N(C)C)cc2)cc1, O=C(O)Cc1cc(I)c(Oc2ccc(O)c(I)c2)c(I)c1, CC(O)CC(C)(C)O (stereo not given), O=C1c2ccccc2C(=O)N1CCc1noc(-c2ccc(CN3CCCCCC3)s2)n1, CCCCCCCCCC(=O)O, CC1(C)NC(=O)N(c2ccc([N+](=O)[O-])c(C(F)(F)F)c2)C1=O, Oc1ccc2ccccc2c1, O=C1O[C@H]([C@@H](O)CO)C(O)=C1O, CCCCCc1ccc(N)cc1, Cc1ncc(CO)c(CO)c1O, CCCCCCCCN(C)CCCCCCCC, Oc1ccccc1, CCOC(=O)O[C@H](C)OC(=O)c1ccc2c(c1)cc(C(=O)NC1CCN(C(C)C)CC1)n2Cc1cc(-c2ccc(Cl)s2)on1
